Source: PubChem BioAssay AID1460 (National Center for Advancing Translational Sciences (NCATS), 2008)
Among all 270,000 compounds or so, about 5,800 (2.1%) were called active. Where a call stands in place of a potency, no number is given. Not shown: some 16% with an inconclusive outcome. The call rests on the fitted dose curve; in most records, active means well fitted inhibition curve with a large enough effect; inconclusive means small, poorly fitted or top-dose-only effect; inactive means flat fitted curve, though single readings scatter. For the sample, actives were picked, then their nearest neighbours and some compounds at random.

Each compound was assayed against Microtubule-associated protein tau (Homo sapiens) (UniProt P10636) (assay: qHTS for Inhibitors of Tau Fibril Formation, Thioflavin T Binding). Conditions: recombinant tau K18 P301L, heparin-induced fibrillization, ThT fluorescence; series mostly up to 57.4 µM.
Outline: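 ThT emission at 510 nm, taken 1 hr after adding 30 uM dye, quantifies aggregates formed when 20 uM heparin acts on human tau K18 P301L for 6 hr at 37 C.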
Further: nearly all actives have a fitted effect of over 55% in size.
Potency means the concentration at half of the fitted maximal effect.

Chain of Microtubule-associated protein tau (Homo sapiens) (P10636 561-689 P618L limits assumed): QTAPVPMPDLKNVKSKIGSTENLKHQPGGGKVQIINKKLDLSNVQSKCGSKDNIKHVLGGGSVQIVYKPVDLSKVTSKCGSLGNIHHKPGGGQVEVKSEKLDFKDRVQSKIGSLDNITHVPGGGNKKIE

SMILES	Potency
CNC(=O)CN1C(=O)c2cccnc2Sc2ccccc21	inactive
CCN1C(=O)/C(=C2/Sc3ccccc3N2CCCS(=O)(=O)O)SC1=S	inactive
Cc1cc(C)c(/C=C2\C(=O)Nc3ccccc32)[nH]1	3.16 µM (active)
O=C(CCC1N=C2c3ccccc3N=C(SCc3ccccc3F)N2C1=O)NCCc1ccccc1 (configuration not stated)	inactive
Cc1ccc(NC(=O)c2ccc(CN3CC(=O)N4CCCCC4C3=O)cc2)c(Cl)c1 (configuration not stated)	inactive
CCS(=O)(=O)c1cc([N+](=O)[O-])c(Sc2ccccc2N)s1	10 µM (active)
Cc1ccc(NC(=O)Cn2nnc3sc4c(c3c2=O)CCC(C)C4)cc1 (configuration not stated)	inactive
Cc1c(CNC(C)c2ccccc2)c(C(=O)O)c(C)n1Cc1c(F)cccc1Cl (configuration not stated)	inactive
CCCn1c2ccccc2c2cnn(CC(=O)NCCCN3CCCCC3CC)c(=O)c21 (configuration not stated)	inactive
CCOc1cc2[nH]c(=O)n(Cc3ccc(C(=O)NCCN(CC)CC)cc3)c(=O)c2cc1OCC	inactive
CCc1nc(-c2cc(S(=O)(=O)N3CCN(c4ccc(OC)cc4)CC3)ccc2OC)no1	28.2 µM (active)
O=C(Nc1ccccc1)/C(=C/c1ccc([N+](=O)[O-])cc1)NC(=O)c1ccccc1	inactive
O=C(CSc1nc2c(c(=O)[nH]1)CN(Cc1ccc3c(c1)OCO3)CC2)Nc1cc(F)ccc1F	inactive
Cc1cccc(C(=O)N2CCc3cc(CNC(=O)Cc4ccc(F)cc4)ccc32)c1	inactive
COc1ccc(OC)c(CNC(=O)c2c3c(nc4ccccc24)C(=O)N(C2CCCCC2)C3)c1	inactive
COc1ccc(N(C(=O)c2cccnc2)S(=O)(=O)c2ccc3c(c2)n(C)c(=O)n3C)cc1	inactive

SMILES	Potency
COc1ccc(Cl)cc1S(=O)(=O)N1CCC(c2ccncc2)CC1	inactive
O=[N+]([O-])c1cccc(C2=NCCS2)c1	inactive
COc1ccc(/C(O)=C2/C(=O)C(=O)N(c3nc(C)c(C)s3)C2c2ccco2)cc1 (configuration not stated)	inactive
COc1cccc(C(=O)NC(=O)Nc2ccc(-c3cc(C(F)(F)F)nn3-c3ccccc3)cc2)c1	inactive
COc1ccc(-c2csc(NC(=O)COC(=O)c3ccc(Br)o3)n2)cc1	inactive
O=C(/C=C/c1ccccc1)c1ccccc1O	inactive
O=C(NCc1ccccn1)c1ccc2nc(-c3ccco3)c(-c3ccco3)nc2c1	12.6 µM (active)
Cc1cc(-c2n[nH]c(=S)n2/N=C/c2ccco2)n[nH]1	inactive
Cc1ccc(/C=C/C(=O)Nc2ccc([N+](=O)[O-])c(NC(=O)/C=C/c3ccc(C)o3)c2)o1	12.6 µM (active)
OCCC#Cc1ccc(CN2CCN(Cc3ccsc3)C(CCO)C2)cc1 (configuration not stated)	11.2 µM (active)
CCOC(=O)c1c(C)[nH]c(C)c1S(=O)(=O)N1CCCC(C(=O)NCc2ccccc2Cl)C1 (configuration not stated)	inactive
Cc1ccc(N2CC(NC(=O)Cc3cccs3)CC2=O)cc1 (configuration not stated)	inactive
CCOC(=O)c1c(C)oc2nc(C)nc(N(CC(C)C)CC(C)C)c12	inactive
COc1ccc(/C=C(/CC(=O)Nc2ccc(C)cc2)c2nc3ccccc3s2)cc1	inactive
CC(=O)N1C(=O)/C(=C2\SC(=S)N(NC(=O)c3ccc(O)cc3)C2=O)c2ccccc21	25.1 µM (active)
Cc1ccc(-c2nn3c(=O)cc(CN4CCN(S(=O)(=O)c5ccc(Cl)cc5)CC4)nc3s2)cc1	inactive
